Nrf2 activator: Nrf2 pathway activation. AREc32 ARE-luciferase reporter (MCF7-derived line), luminescence, 24 h. AID 624171. Potency, µM (doses to about 46.1 µM), for the others: top-dose activation, hits mostly activators. hit rate 0.31% among 410,000; further: potency means the concentration at half of the fitted maximal effect; % of control where 0% means no effect; nearly all actives have a fitted effect of over 65% in size
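Reporter line AREc32 (ARE-Fluc), seeded overnight in OPTI-MEM with 5% FBS; compound pin-transferred, 24 hr at 37 deg C, 5% CO2; luminescent read-out.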
DRD3 antagonist: D3 dopamine receptor (human) antagonism; P35462; D3R cells, DiscoveRx beta-arrestin luminescence, antagonist mode; stronger effect = lower value; max response, negative = inhibition, %; hit rate 2.5% among 360,000; AID 652054; in the data active means max response below about -50%; inconclusive means no clear call, values can overlap the other calls; further: on the % scale 0 is the no-effect control and ±100 the full control effect
Target sequence (P35462 whole entry, looked up): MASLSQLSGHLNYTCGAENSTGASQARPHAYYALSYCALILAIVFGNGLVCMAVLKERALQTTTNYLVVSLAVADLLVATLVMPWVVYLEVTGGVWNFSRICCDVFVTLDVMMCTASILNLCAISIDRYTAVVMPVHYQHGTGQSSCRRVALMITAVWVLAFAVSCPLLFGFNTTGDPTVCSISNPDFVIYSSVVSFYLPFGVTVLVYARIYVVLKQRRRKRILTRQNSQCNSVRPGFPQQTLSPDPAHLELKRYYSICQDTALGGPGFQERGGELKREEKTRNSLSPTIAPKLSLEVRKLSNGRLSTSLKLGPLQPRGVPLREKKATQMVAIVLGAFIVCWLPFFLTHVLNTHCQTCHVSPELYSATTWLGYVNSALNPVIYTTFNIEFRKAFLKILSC
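Cells plated overnight at 1500 cells/well, then exposed to library compounds with dopamine controls for 90 minutes at 37 degrees C. DiscoveRx reagent added for 30–60 minutes at room temperature; luminescence read, quantitative HTS format.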
D3 ag: agonists of human D3 dopamine receptor; P35462; D3R DiscoveRx beta-arrestin cells, luminescence, 90 min; max activation, %; hit rate 0.58% among 410,000; in the data active means max activation above about 30%; further: 0% is about no effect
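Cells at 1500/well, incubated overnight, then treated with pinned compounds (dopamine as control) for 90 min at 37 degrees C. DiscoveRx reagent added for 30 - 60 minutes at room temperature; luminescence read.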
GRP78 ERSR act: induces the endoplasmic reticulum stress response in human glioma cells. Potency, µM, for the others: at the top dose activation, most hits filed as activators. U87-MG GRP78 promoter luciferase reporter, 16 h. hit rate 0.02% among 420,000; further: potency means the concentration at half of the fitted maximal effect; series mostly up to about 76 µM; % of control where 0% means no effect; nearly all actives have a fitted effect of over 35% in size
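ERSR induction read as luciferase luminescence (Bright-Glo, 10 min at room temperature) in stably transfected human U87-MG glioma cells exposed to compounds for 16 h, using GRP78 as sensor.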
An asterisk follows results filed as active; ! = not confirmed by another sample. Sampled rows, rich in hits. Any-hit rate of the full collection: about 3%. Unless noted, the call rests on the fitted dose curve; in most records, active means well fitted curve in the direction sought with a large enough effect; inconclusive means small, poorly fitted or top-dose-only effect, or another doubt; inactive means no such curve, though single readings can be large; an effect the other way counts as inactive or inconclusive.

`CN1CCN(C(=O)CCCOc2ccc(Cl)cc2Cl)CC1` gave Nrf2 activator 2%, DRD3 antagonist -53*, D3 ag -3 and GRP78 ERSR act 3%.
Screening CC(=O)C(Cl)C(=O)Nc1ccccc1 (configuration not stated) returned Nrf2 activator 7%, DRD3 antagonist -23, D3 ag -11 and GRP78 ERSR act -8%.
For CCN(CC)C(=O)Oc1ccc(Cl)c2cccnc12 the results were Nrf2 activator 0%, DRD3 antagonist -6, D3 ag -12 and GRP78 ERSR act -8%.
For O=C1CCN(Cc2cccc(C(F)(F)F)c2)CCN1Cc1ccccn1 the results were GRP78 ERSR act -3%.
Screening O=C(O)c1ccc(NC2=C/C(=N/S(=O)(=O)c3cccs3)c3ccccc3C2=O)cc1 returned Nrf2 activator -5%, DRD3 antagonist -84*, D3 ag -21 and GRP78 ERSR act -14%.
Screening CCN1CCN(Cc2c(C)[nH]c3ccc(OC)cc3c2=O)CC1 returned Nrf2 activator 0%, DRD3 antagonist -53*, D3 ag 3 and GRP78 ERSR act -7%.
Cc1ccc(S(=O)(=O)NC2=C(N3CCN(c4ccccc4F)CC3)C(=O)c3ccccc3C2=O)cc1 was read as Nrf2 activator 3%, DRD3 antagonist -67*!, D3 ag -3 and GRP78 ERSR act 1%.
CCCNC(=O)c1ccc(-n2c(-c3ccccc3)cc3c2CCCCC3)cc1 was read as Nrf2 activator 13µM*, D3 ag -21 and GRP78 ERSR act -6%.
For COC(=O)c1ccc2nc(-c3ccco3)c(Cc3ccc(OC)cc3C)n2c1 the results were Nrf2 activator 11µM*, DRD3 antagonist 7, D3 ag 5 and GRP78 ERSR act -5%.
For O=C(Cc1n[nH]c(=O)c2ccccc12)NCc1ccc(Cl)cc1 the results were Nrf2 activator -1%, DRD3 antagonist -16, D3 ag -10 and GRP78 ERSR act -1%.
`CSc1nccc(-c2cc(Cl)c3c(c2)CC(CNC(=O)c2nonc2C)O3)n1` (configuration not stated) gave GRP78 ERSR act -3%.
OC1(c2ccc(OC(F)F)cc2)CSC(=Nc2cccnc2)N1Cc1ccco1 (configuration not stated) was read as Nrf2 activator -1%, DRD3 antagonist 93, D3 ag 57* and GRP78 ERSR act -7%.
For CN(C)/[N+]([O-])=N/Oc1cc(O/[N+]([O-])=N/N2CCCC2CO)c([N+](=O)[O-])cc1[N+](=O)[O-] (configuration not stated) the results were GRP78 ERSR act -6%.
For OC(COc1ccccc1)CN1CCN(C(c2ccccc2)c2ccccc2)CC1 (configuration not stated) the results were Nrf2 activator 5%, DRD3 antagonist -95*, D3 ag -27 and GRP78 ERSR act -5%.
`CC1(C)CC2C1CCC1(O)CC2(C)CCC1N(O)c1ccc(C(=O)NCCO)cn1` (configuration not stated) gave Nrf2 activator 0%, DRD3 antagonist 30, D3 ag 40* and GRP78 ERSR act -4%.
CCC(=O)N1CCc2cc(Br)cc(S(=O)(=O)N3CCCCCC3)c21 was read as Nrf2 activator -1%, DRD3 antagonist -64*, D3 ag 3 and GRP78 ERSR act -4%.
O=C(NC(=S)Nc1ccc2c(c1)OCCO2)c1ccco1 was read as Nrf2 activator 0%, DRD3 antagonist inconclusive, D3 ag -5 and GRP78 ERSR act -5%.
Screening Cc1nc2c(OCc3ccc(Cl)cc3Cl)cccn2c1N(C)Cc1cccs1 returned Nrf2 activator 0%, DRD3 antagonist -71*, D3 ag -17 and GRP78 ERSR act inconclusive.
Screening COC(=O)c1c(NC(=O)c2ccco2)sc(C(=O)N(C)C)c1C returned Nrf2 activator 13µM*, DRD3 antagonist 2, D3 ag -4 and GRP78 ERSR act 1%.
`COc1cccc2ccc(/C=C/c3ccc4c(c3)OCO4)nc12` gave GRP78 ERSR act -2%.
`Cc1ccccc1-n1ncc2c(SCC(=O)NC3CCCC3)ncnc21` gave Nrf2 activator 0%, DRD3 antagonist 11, D3 ag 7 and GRP78 ERSR act -3%.
`COc1ccc(CN2CCOc3ccc(CN4CCC(Oc5cccnc5)CC4)cc3C2)cc1C` gave GRP78 ERSR act -6%.
For Cc1cccc(C)c1-n1nnnc1C(C1CC1)N1CCN(C/C=C/c2ccccc2)CC1 (configuration not stated) the results were Nrf2 activator 6%, DRD3 antagonist -79*, D3 ag 1 and GRP78 ERSR act -5%.
For Cc1cc(C(=O)COC(=O)c2ccc[nH]c2=O)c(C)n1C1CC1 the results were Nrf2 activator 0%, DRD3 antagonist 8, D3 ag 33* and GRP78 ERSR act -6%.
`CC1C/C(=N\NC(=S)NCc2ccccc2)CC(C)(C)C1` (configuration not stated) gave Nrf2 activator 2%, DRD3 antagonist -56*, D3 ag -21 and GRP78 ERSR act -2%.
For N=C1SC(c2ccccc2)C(=O)N1c1ncc(Cc2ccccc2)s1 (configuration not stated) the results were Nrf2 activator 24%, DRD3 antagonist -56*, D3 ag -7 and GRP78 ERSR act 3%.
O=C(/C(=C/c1ccc(Cl)cc1)c1nc2ccccc2[nH]1)c1cccs1 was read as Nrf2 activator -6%, DRD3 antagonist -65*, D3 ag -14 and GRP78 ERSR act -11%.
CN1CCN(CC(C)(C)NS(=O)(=O)c2ccc(Cl)cc2)CC1 was read as Nrf2 activator 0%, DRD3 antagonist inconclusive, D3 ag -16 and GRP78 ERSR act -2%.
O=C(CCCN1CCC(O)(c2ccc(Br)cc2)CC1)c1ccc(F)cc1 was read as Nrf2 activator 11%, DRD3 antagonist -122*, D3 ag -83 and GRP78 ERSR act -2%.
`Cc1oc2cc3oc(=O)c(CCC(=O)N[C@H](C(=O)O)C(C)C)c(C)c3cc2c1C` gave Nrf2 activator 0%, DRD3 antagonist -16, D3 ag -1 and GRP78 ERSR act -4%.
O=C1C2=CC[C@H]3C(=O)N(C4CCCCC4)C(=O)[C@@H]3[C@@H]2[C@H](O)[C@@H]2O[C@H]12 was read as GRP78 ERSR act -12%.
COc1cc(/C=N/NC(=O)c2cc(-c3ccc4c(c3)OCO4)n[nH]2)ccc1O was read as Nrf2 activator 8%, DRD3 antagonist 38, D3 ag 61* and GRP78 ERSR act 2%.
For COc1cccc(-c2nc(=S)c3c(o2)CCCC3)c1 the results were Nrf2 activator 11µM*, DRD3 antagonist 8, D3 ag -2 and GRP78 ERSR act 0%.
`CCCCNc1c(-c2ccc(OC)c(Sc3ccc(OC)cc3)c2)nc2cnccn12` gave Nrf2 activator 0%, DRD3 antagonist 94, D3 ag 62* and GRP78 ERSR act -5%.
For CCCn1nc2cc(C(=O)NCc3ccc(OC)cc3)ccc2c1OCC the results were Nrf2 activator 0%, DRD3 antagonist 0, D3 ag -4 and GRP78 ERSR act -1%.
For CCn1c(SCC(=O)N/N=C/C=C\c2ccco2)nc2ccccc21 the results were Nrf2 activator 3.5µM*, DRD3 antagonist -28, D3 ag 0 and GRP78 ERSR act -2%.

From PubChem
